This passage reports inhibition results from ChEMBL document CHEMBL1961873, “Compounds: GSK PKIS; Assays: Nanosyn kinase panel” (2012).

Test [1] has as its target Sphingosine kinase 1 (Homo sapiens) (UniProt Q9NYA1). Conditions: at 1 µM.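 Further: mean SPHK1 inhibition value reported from the GSK PKIS kinase panel screen.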
Test [2] addresses T1, Sphingosine kinase 2 (Homo sapiens) (UniProt Q9NRA0).
T1 sequence (whole entry): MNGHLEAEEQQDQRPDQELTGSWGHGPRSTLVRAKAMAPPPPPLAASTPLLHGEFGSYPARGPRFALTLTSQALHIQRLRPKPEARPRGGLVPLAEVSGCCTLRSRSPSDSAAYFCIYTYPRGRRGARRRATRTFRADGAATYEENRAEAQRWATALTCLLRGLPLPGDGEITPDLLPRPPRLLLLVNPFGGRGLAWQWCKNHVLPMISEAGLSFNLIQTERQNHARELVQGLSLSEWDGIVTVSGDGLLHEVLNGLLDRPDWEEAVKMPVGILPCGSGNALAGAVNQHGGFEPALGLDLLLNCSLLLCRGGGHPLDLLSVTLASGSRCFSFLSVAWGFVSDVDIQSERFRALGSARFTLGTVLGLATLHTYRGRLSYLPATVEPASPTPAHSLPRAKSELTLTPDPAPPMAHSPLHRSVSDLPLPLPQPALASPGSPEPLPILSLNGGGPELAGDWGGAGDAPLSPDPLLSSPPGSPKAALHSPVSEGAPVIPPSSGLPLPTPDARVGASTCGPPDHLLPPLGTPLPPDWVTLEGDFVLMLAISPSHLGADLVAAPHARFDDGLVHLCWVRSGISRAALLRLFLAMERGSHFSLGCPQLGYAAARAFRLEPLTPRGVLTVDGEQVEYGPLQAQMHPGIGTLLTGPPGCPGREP
Conditions: at 0.1 µM.

The target in test [3] is T1, Sphingosine kinase 2 (Homo sapiens). Particulars: at 1 µM.
The target in test [4] is Casein kinase II subunit alpha (Homo sapiens) (UniProt P68400). Particulars: at 0.1 µM.
The target is the same in test [5]. Conditions: at 1 µM.
Test [6] deals with T2, Inhibitor of nuclear factor kappa-B kinase subunit alpha (Homo sapiens) (UniProt O15111).
T2 sequence (whole entry): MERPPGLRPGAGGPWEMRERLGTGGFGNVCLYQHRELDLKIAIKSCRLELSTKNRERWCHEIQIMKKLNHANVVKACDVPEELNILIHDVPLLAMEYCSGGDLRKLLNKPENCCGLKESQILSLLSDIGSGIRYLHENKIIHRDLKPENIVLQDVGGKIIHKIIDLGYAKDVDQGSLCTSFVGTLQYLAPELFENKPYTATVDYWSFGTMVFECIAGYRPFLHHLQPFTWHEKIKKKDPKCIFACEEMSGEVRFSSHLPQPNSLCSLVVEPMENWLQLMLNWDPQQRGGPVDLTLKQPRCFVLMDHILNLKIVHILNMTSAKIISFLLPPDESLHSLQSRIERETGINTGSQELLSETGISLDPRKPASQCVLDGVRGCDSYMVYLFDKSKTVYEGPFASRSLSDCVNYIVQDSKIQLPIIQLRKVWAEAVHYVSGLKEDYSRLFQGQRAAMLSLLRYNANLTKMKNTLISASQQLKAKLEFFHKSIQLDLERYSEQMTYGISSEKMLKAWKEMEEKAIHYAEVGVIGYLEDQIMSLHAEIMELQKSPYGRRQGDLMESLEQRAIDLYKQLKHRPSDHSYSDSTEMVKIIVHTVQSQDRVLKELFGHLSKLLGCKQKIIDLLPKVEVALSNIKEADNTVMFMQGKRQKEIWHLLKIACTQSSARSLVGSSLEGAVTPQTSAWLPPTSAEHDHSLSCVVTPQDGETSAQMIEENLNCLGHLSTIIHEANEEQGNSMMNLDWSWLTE
Conditions: at 0.1 µM.

Test [7] has as its target T2, Inhibitor of nuclear factor kappa-B kinase subunit alpha (Homo sapiens). Particulars: at 1 µM.
Test [8] addresses T3, Inhibitor of nuclear factor kappa-B kinase subunit beta (Homo sapiens) (UniProt O14920).
T3 sequence (whole entry): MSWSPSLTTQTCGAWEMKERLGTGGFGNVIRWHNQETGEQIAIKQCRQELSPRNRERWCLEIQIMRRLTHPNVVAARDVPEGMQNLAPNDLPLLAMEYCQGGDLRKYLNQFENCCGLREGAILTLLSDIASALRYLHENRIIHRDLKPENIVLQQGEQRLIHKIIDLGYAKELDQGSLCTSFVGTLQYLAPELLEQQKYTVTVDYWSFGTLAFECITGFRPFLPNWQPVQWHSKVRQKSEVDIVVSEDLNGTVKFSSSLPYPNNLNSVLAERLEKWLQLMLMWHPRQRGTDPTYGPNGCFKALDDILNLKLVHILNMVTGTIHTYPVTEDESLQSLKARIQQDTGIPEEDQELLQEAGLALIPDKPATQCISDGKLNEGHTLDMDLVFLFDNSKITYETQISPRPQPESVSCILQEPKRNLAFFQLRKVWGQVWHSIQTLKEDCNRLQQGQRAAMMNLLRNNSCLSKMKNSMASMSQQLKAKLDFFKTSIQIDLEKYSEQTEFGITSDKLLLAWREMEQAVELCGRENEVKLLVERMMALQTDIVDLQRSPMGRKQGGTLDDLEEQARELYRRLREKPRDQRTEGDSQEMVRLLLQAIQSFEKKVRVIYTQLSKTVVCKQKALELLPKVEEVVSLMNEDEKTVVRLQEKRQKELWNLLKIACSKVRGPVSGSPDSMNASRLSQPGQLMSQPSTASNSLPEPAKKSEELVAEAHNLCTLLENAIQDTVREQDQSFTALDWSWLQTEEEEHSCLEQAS
Particulars: at 0.1 µM.

The target of test [9] is T3, Inhibitor of nuclear factor kappa-B kinase subunit beta (Homo sapiens). Conditions: at 1 µM.
The target in test [10] is T4, Inhibitor of nuclear factor kappa-B kinase subunit epsilon (Homo sapiens) (UniProt Q14164).
T4 sequence (whole entry): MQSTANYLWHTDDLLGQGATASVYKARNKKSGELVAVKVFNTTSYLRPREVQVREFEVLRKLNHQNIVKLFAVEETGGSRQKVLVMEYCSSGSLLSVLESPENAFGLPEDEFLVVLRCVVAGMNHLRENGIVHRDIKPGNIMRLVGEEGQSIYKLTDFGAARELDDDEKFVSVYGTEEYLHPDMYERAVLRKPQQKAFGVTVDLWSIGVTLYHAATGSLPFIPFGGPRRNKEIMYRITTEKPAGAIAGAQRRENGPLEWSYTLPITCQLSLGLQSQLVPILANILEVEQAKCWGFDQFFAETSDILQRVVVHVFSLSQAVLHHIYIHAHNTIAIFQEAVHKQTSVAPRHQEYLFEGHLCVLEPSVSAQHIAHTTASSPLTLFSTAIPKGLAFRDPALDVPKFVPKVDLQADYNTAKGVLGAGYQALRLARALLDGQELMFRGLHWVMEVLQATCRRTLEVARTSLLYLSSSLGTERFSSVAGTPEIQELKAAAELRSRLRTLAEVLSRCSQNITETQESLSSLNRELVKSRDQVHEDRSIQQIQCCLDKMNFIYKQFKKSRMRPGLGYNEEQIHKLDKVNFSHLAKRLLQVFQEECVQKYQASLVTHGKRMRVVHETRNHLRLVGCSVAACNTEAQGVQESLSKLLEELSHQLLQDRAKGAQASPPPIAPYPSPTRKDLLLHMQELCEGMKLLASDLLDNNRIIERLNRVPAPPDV
Particulars: at 0.1 µM.

Test [11] deals with T4, Inhibitor of nuclear factor kappa-B kinase subunit epsilon (Homo sapiens). Particulars: at 1 µM.
Test [12] deals with T5, Serine/threonine-protein kinase Nek1 (Homo sapiens) (UniProt Q96PY6).
T5 sequence (whole entry): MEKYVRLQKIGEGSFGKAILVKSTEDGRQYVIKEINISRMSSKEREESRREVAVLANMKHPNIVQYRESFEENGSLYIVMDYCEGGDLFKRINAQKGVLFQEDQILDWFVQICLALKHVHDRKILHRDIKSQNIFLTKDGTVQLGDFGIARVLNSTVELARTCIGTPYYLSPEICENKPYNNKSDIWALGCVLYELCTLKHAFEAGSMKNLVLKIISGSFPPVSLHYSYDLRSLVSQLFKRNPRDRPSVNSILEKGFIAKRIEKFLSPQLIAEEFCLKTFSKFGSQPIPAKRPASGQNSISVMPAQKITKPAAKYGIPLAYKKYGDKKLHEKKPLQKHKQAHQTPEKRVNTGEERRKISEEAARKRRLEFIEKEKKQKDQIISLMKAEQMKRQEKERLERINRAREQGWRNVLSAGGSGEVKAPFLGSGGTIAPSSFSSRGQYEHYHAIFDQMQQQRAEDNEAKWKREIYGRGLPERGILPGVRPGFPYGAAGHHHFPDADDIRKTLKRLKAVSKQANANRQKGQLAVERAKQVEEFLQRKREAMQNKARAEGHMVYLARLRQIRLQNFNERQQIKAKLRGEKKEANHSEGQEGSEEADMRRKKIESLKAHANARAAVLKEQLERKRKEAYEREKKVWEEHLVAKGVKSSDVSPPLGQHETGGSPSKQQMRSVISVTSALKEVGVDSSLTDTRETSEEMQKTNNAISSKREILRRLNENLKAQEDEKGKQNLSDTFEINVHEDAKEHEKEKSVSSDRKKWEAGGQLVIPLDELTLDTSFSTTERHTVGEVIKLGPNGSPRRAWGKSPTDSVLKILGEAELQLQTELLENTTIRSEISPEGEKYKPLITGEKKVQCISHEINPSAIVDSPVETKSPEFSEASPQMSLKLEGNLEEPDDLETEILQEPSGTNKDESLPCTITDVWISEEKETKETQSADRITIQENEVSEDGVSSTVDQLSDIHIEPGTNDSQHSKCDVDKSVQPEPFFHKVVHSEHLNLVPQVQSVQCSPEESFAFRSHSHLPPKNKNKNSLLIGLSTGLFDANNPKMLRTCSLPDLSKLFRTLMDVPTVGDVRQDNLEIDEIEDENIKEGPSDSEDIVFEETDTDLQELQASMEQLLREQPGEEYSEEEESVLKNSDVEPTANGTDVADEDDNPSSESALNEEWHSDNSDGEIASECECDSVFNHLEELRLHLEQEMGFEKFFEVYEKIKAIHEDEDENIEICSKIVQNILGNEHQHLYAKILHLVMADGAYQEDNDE
Conditions: at 0.1 µM.

Test [13] has as its target T5, Serine/threonine-protein kinase Nek1 (Homo sapiens). Particulars: at 1 µM.
Test [14] addresses T6, Serine/threonine-protein kinase Nek2 (Homo sapiens) (UniProt P51955).
T6 sequence (whole entry): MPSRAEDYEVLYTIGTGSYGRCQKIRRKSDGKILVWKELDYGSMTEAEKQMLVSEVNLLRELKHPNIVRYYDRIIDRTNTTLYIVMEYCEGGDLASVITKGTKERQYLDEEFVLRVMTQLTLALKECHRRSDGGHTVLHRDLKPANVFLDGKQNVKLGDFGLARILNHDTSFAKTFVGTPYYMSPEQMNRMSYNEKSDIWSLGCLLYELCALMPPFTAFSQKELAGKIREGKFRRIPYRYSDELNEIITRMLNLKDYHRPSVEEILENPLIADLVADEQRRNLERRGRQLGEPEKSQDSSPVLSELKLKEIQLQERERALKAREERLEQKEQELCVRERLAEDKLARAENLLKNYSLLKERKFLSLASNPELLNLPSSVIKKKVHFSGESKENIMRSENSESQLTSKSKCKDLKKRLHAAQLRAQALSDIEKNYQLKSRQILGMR
Particulars: at 0.1 µM.

The target in test [15] is T6, Serine/threonine-protein kinase Nek2 (Homo sapiens). Conditions: at 1 µM.
In test [16] the target is Serine/threonine-protein kinase Nek6 (Homo sapiens) (UniProt Q9HC98). Particulars: at 0.1 µM.
Test [17] shares this target. Particulars: at 1 µM.
Test [18] addresses Serine/threonine-protein kinase Nek7 (Homo sapiens) (UniProt Q8TDX7). Particulars: at 0.1 µM.
The target is the same in test [19]. Particulars: at 1 µM.
Test [20] has as its target T7, Serine/threonine-protein kinase Nek9 (Homo sapiens) (UniProt Q8TD19).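 Further: reported value is the mean percent inhibition of NEK9.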
T7 sequence (whole entry): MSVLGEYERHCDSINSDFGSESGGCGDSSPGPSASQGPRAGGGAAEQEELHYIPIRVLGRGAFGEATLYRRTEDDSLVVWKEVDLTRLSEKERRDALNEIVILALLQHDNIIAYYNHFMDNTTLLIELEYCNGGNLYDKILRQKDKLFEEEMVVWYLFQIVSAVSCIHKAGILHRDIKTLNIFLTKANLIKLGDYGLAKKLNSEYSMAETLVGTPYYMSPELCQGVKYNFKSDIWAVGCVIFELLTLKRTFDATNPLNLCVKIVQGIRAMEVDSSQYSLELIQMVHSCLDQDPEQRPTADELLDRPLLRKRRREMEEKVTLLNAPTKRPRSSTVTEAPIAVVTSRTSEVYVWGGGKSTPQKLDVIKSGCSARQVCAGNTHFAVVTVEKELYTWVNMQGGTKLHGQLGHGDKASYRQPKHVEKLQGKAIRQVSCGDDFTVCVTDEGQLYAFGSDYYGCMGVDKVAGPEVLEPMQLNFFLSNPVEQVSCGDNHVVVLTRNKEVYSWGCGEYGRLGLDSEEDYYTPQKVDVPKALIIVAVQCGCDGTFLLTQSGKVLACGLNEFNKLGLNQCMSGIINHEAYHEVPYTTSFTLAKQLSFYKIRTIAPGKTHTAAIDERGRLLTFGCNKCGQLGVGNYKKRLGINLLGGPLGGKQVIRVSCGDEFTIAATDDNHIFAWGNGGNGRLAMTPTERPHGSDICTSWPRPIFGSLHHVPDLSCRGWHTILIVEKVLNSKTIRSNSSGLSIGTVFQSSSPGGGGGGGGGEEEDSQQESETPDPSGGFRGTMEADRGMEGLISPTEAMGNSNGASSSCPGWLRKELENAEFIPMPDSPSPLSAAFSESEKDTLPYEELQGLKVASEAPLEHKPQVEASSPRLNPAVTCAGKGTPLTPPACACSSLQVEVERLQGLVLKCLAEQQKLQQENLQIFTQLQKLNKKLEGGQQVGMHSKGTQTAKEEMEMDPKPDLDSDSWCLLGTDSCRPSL
Particulars: at 0.1 µM.

Chain of Serine/threonine-protein kinase Nek7 (Homo sapiens) (Q8TDX7 whole entry, looked up): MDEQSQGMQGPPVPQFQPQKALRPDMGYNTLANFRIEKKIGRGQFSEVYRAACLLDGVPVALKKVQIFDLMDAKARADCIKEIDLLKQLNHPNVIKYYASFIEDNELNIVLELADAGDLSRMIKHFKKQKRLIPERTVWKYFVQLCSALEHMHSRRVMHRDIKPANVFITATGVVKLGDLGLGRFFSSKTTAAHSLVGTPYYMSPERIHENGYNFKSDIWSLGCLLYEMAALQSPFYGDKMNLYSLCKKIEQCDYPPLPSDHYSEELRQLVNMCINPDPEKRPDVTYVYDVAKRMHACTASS
Chain of Serine/threonine-protein kinase Nek6 (Homo sapiens) (Q9HC98 whole entry): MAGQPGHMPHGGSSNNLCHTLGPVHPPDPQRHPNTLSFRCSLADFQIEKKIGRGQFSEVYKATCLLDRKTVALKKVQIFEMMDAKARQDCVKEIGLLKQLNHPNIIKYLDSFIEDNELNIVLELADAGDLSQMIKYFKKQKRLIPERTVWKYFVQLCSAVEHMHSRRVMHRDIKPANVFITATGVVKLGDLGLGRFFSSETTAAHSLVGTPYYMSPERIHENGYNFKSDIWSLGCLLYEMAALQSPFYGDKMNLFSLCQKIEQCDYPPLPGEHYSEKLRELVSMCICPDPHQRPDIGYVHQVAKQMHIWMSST
Chain of Casein kinase II subunit alpha (Homo sapiens) (P68400 whole entry, looked up): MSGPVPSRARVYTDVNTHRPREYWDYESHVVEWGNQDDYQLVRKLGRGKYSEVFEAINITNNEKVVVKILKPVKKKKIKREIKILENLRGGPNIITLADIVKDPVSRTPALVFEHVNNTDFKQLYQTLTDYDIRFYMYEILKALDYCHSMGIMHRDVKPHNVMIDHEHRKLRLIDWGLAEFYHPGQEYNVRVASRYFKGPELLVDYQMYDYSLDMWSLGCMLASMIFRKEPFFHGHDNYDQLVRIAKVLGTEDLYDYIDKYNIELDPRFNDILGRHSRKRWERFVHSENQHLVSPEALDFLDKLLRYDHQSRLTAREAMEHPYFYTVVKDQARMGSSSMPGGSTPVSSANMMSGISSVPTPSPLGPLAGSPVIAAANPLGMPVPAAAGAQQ
Chain of Sphingosine kinase 1 (Homo sapiens) (Q9NYA1 whole entry): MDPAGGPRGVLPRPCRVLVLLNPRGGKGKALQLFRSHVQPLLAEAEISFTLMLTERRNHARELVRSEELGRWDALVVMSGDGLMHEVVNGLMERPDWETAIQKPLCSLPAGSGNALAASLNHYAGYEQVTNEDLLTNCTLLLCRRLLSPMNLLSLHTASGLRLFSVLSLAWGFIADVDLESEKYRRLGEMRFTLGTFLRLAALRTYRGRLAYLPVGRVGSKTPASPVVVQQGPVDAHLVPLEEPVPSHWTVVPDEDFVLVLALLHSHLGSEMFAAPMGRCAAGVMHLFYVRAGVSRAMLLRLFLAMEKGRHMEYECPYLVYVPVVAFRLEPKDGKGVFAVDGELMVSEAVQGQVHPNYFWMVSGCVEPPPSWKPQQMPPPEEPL

Consider `CC1=C(C(=O)Nc2ccc3[nH]ncc3c2)C(c2ccc(F)cc2)N=C(c2ccc(C(F)(F)F)nc2)N1` (stereo not given), for which the inhibition is 2.01% in [1]; 0% in [2]; -2.07% in [3]; 2.45% in test [4]; 2.14% in test [5]; 7.64% in [6]. In addition, the inhibition in test [7] is -0.7%; in [8], 2.1%; in test [9] it was -0.37%; in [10], 2.04%; in [11] it was 3.45%; in test [12], 1.75%. In addition, the inhibition was 1.45% in test [13]; 3.41% in test [14]; 2.65% in [15]; 1.87% in [16]; -0.45% in [17]; 3.08% in test [18]. In addition, the inhibition came out at 2.92% in test [19] and 2.7% in test [20].
